Reference: the supplement of paper PMC7801607

Assays:
[1] = tested on: CHO; test: % viability of CHO cells (MTT); higher = less toxic; settings: 48 h
Procedure, shortened: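 For 48 h, attached CHO cells (10^6 cells/well, 200 µL, seeded the night before) were kept in fresh medium carrying compound at 2 or 20 µM. A colorimetric tetrazolium (MTT) assay then gave survival as percent viability versus untreated cells.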

[2] = tested on: HepG2-A16-CD81; test: % inhibition of HepG2 viability (CellTiter-Glo); higher = more toxic; settings: 5 µM
[3] = tested on: Plasmodium falciparum NF54 stage IV/V gametocytes; test: % inhibition of gametocyte viability (PrestoBlue); higher = more inhibition; settings: 48 h
Procedure, shortened: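 Stage IV/V NF54 gametocytes at 2% gametocytaemia and 5% haematocrit (100 µL/well) were treated with compound at 1 or 5 µM and incubated for 48 h at 37 °C under stationary, hypoxic conditions. PrestoBlue (10 µL) was then added for 2 h, and fluorescence at 612 nm was read on 70 µL of transferred supernatant. Percent inhibition of gametocyte viability was normalised to vehicle and kill controls within one run.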

[4] = tested on: Plasmodium falciparum NF54 asexual blood stage; test: % inhibition of asexual blood stage proliferation (pLDH); higher = more inhibition; settings: 72 h
Procedure, shortened: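 Plasmodium falciparum NF54 ring-stage cultures (1% haematocrit, 2% parasitaemia) were incubated with compound at 2 or 20 µM for 72 h at 37 °C under 4% CO2, 3% O2 and 93% N2. Survival was read at 620 nm with the parasite lactate dehydrogenase assay. Results were reported as percent inhibition of asexual proliferation relative to controls.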

[5] = tested on: Plasmodium falciparum NF54 stage IV/V gametocytes; test: % inhibition of gametocyte viability (ATP bioluminescence); higher = more inhibition; settings: 24 h
Procedure, shortened: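 Stage IV/V NF54 gametocytes from density gradients (30,000 per well, 96-well plates) were incubated with compound at 1 or 5 µM for 24 h at 37 °C. A single run supplied percent inhibition of gametocyte viability, based on ATP measured with Promega BacTiter Glo and normalised to control wells.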

[6] = tested on: Plasmodium falciparum NF54 stage IV/V gametocytes; test: % inhibition of gametocyte viability (luciferase reporter); higher = more inhibition; settings: 48 h
Procedure, shortened: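 Percent inhibition came from luminescence and was normalised to controls in a single run. Gametocytes (stage IV/V, NF54-Pfs16-GFP-Luc line, 2% gametocytaemia, 2% haematocrit) were treated with compound at 1 or 5 µM and incubated for 48 h at 37 °C without agitation under hypoxia. Readings used 30 µL lysate with 30 µL Promega luciferin substrate on a GloMax-Multi+ reader, integrating for 10 s.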

[7] = tested on: Plasmodium berghei ANKA liver stage in HepG2-A16-CD81; test: % inhibition of liver stage parasite viability (luciferase); higher = more inhibition; settings: 5 µM; 48 h
Protocol: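 Single-concentration screen of the MMV Pandemic Response Box. P. falciparum NF54 asexual blood stages: pLDH assay, 72 h at 37 °C, 2 and 20 µM, n=2. Stage IV/V gametocytes (NF54): luciferase reporter (NF54-Pfs16-GFP-Luc, 48 h), ATP bioluminescence (24 h) and PrestoBlue (48 h) at 1 and 5 µM, n=1. P. berghei liver stage (luciferase in HepG2-A16-CD81, 48 h post infection) at 5 µM, n=4. All normalised to DMSO and kill controls as % inhibition.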
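Throughout, for % inhibition of HepG2 viability (CellTiter-Glo): HepG2-A16-CD81 hepatoma cells plated as in the liver-stage assay but without sporozoites, with DMSO wells as negative and 25 µM puromycin as positive control.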

Row | SMILES | % viability of CHO cells ([1]; 2 µM) [%] | % viability of CHO cells ([1]; 20 µM) [%] | % inhibition of HepG2 viability [2] [%] | % inhibition of gametocyte viability ([3]; 1 µM) [%] | % inhibition of gametocyte viability ([3]; 5 µM) [%] | % inhibition of asexual blood stage proliferation ([4]; 2 µM) [%] | % inhibition of asexual blood stage proliferation ([4]; 20 µM) [%] | % inhibition of gametocyte viability ([5]; 1 µM) [%] | % inhibition of gametocyte viability ([5]; 5 µM) [%] | % inhibition of gametocyte viability ([6]; 1 µM) [%] | % inhibition of gametocyte viability ([6]; 5 µM) [%] | % inhibition of liver stage parasite viability [7] [%]
1 | CCCCCOc1ccc(/C=C2\Oc3c(ccc(O)c3O)C2=O)c(O)c1 | 123 | 127 | 3.16 | < 0 | < 0 | 2.75 | 90.6 | < 0 | < 0 | < 0 | < 0 | 15.2
2 | CN(C)CCCNC(=O)c1ccc(-c2cc(O)c3ncccc3c2)cc1 | 115 | 110 | -5.75 | 70.8 | 81.4 | 68.6 | 82.4 | 71 | 81.1 | 5.12 | 23.3 | 
3 | CCc1cc(O)c(Oc2ccc(C(N)=O)cc2F)cc1F | 116 | 100 | 3.65 | 18.7 | 17.8 | 54.5 | 62.6 | < 0 | < 0 | < 0 | < 0 | 8.75
4 | Cc1c(F)cccc1NC(=O)Nc1ccc(Cl)c(S(=O)(=O)[C@H]2CCCNC2)c1O | 115 | 118 | -8.8 | < 0 | < 0 | 15.9 | 41.5 | 8.93 | < 0 | 0.356 | < 0 | 13.1
5 | COc1ccc2sc3c(c2c1)NC(C)CNC3=O (stereo not given) | 97.2 | 115 | 33.6 | < 0 | < 0 | 38.3 | 40.7 | < 0 | < 0 | 0.316 | < 0 | -51.9
6 | CC(C)(C)OC(=O)NCc1ccc(C(=O)N[C@H]2CCOC2=O)cc1 | 96.9 | 115 | 14.5 | 5.05 | < 0 | 18.3 | 17.2 | < 0 | < 0 | < 0 | < 0 | 39.8
7 | COc1cc(NC(=O)CN2C(=O)NC(c3ccccc3)(c3ccccc3)C2=O)cc(OC)c1 | 91.4 | 102 | -3.2 | < 0 | 28.9 | -4.55 | 7.51 | < 0 | < 0 | < 0 | 8.59 | 9.85
8 | CNCC(=O)OCc1cccnc1N(C)C(=O)OC(C)[n+]1cnn(C[C@](O)(c2cc(F)ccc2F)[C@@H](C)c2nc(-c3ccc(C#N)cc3)cs2)c1 (stereo not given in full) | 94.9 | 98.8 | 14.7 | 8.15 | 23.3 | 0.721 | 37.7 | < 0 | < 0 | < 0 | < 0 | 
9 | CN(C(=O)C1(c2ccc(Cl)cc2)CCC1)c1ccccc1 | 105 | 102 | -4.47 | 17.1 | 17.3 | 10.7 | 59 | < 0 | < 0 | < 0 | 1.35 | 
